# Experimental data taken from ChEMBL document CHEMBL1157539, “Thousands of chemical starting points for antimalarial lead identification” (Nature, 2010).
# Key:
# Assay type in all cases: functional
# Plasmodium falciparum [1] = assay: GSK_TCMDC: Inhibition of Plasmodium falciparum 3D7 in whole red blood cells, using parasite LDH activity as an index of growth. Test compounds present at 2uM
# Plasmodium falciparum [2] = assay: GSK_TCMDC: Inhibition of Plasmodium falciparum Dd2 in whole red blood cells, using parasite LDH activity as an index of growth. Test compounds present at 2uM
# HepG2 = assay: GSK_TCMDC: Percent inhibition of human HepG2 cell line. Test compounds present at 10uM.
SMILES,Inhibition (Plasmodium falciparum [1]) [%],Inhibition (Plasmodium falciparum [2]) [%],Inhibition (HepG2) [%]
Cc1cc(N2CCCN(CC3CCCCC3)CC2)nc(Nc2ccc(Br)cc2)n1,95,54,24
Cc1ccc(NC(=O)c2cnc(N3CCN(c4ccncc4)CC3)c(Cl)c2)cc1.O=C(O)C(F)(F)F,94,24,25
COc1ccc(-c2nc(NC(=O)COc3ccc(C(C)=O)cc3)sc2C)cc1,98,58,0
Cl.NC(=O)c1cccc(Nc2nccc(Nc3ccc(Oc4c(Cl)cccc4Cl)c(Cl)c3)n2)c1,93,17,2
COc1ccccc1N(C)CCNc1cc(C)nc(Nc2ccc(C)cc2)n1,93,25,9
CCN(CC)CCN(CCCc1ccc(-c2ccc(C(F)(F)F)cc2)cc1)C(=O)Cn1c(CCc2cccc(F)c2F)nc(=O)c2ccccc21.O=C(O)C(O)C(O)C(=O)O,100,49,37
CC(CCNc1c2ccccc2nc2ccccc12)N1CCN(C)CC1.Cl (stereo not drawn),100,0,25
Cl.N#Cc1cccc(/C=C/C(=O)NC2CCC(CCN3CCc4ccc(-c5cnccn5)cc4CC3)CC2)c1 (stereo not drawn),93,47,22
COc1ccccc1CNC(=O)c1cc(OC)c(OC)cc1NC(=O)c1cccs1,88,71,12
CCN(CC)S(=O)(=O)c1cc(-c2ccc(=O)n(CC(=O)c3ccc(C)cc3)n2)ccc1C,86,66,6
Cc1cccc2nc(-c3ccc(-c4ccc(CNCc5ccc(CN)cc5)cc4)s3)[nH]c12.O=C(O)C(F)(F)F,100,85,4
Cc1cc(CN2CCC(C(=O)Nc3ccc(-c4nc5ccccc5[nH]4)cc3)CC2)oc1C,95,9,0
CCNC(C)(C)CN(Cc1ccc(-c2ccc(C(F)(F)F)cc2)cc1)C(=O)Cn1c(SCc2ccc(F)cc2)nc(=O)c2c1CCC2.O=C(O)C(O)C(O)C(=O)O,95,94,99
Cl.N#Cc1ccc2c(c1)CN(CCC1CCC(NC(=O)c3cc4cc(OC(F)(F)F)ccc4[nH]3)CC1)CC2 (stereo not drawn),100,19,4
Cc1cc(NC2CCCC2)nc(Nc2ccccc2C)n1,88,20,0
CCN1CCN(c2cc(C)c3cc(NC(=O)c4ccc(N(CC)CC)cc4)ccc3n2)CC1,95,41,38
CCOc1cc(C(=O)NC2CC(C)(C)NC(C)(C)C2)ccc1-c1cc2cc(Cl)c(Cl)cc2[nH]1,100,46,37
Cc1cc(N[C@@H](CC(C)C)C(=O)NCc2cccs2)nc(NCCc2ccc(F)cc2)n1.O=C(O)C(F)(F)F,100,59,20
O=C(Nc1ccc(OC2CCN(Cc3ccc(F)cc3)C2)c(Cl)c1)c1ccco1.O=C(O)C(F)(F)F (stereo not drawn),96,97,9
CS(=O)(=O)CCNC(=O)c1ccc(-c2cc3c(Nc4ccc5c(cnn5Cc5ccccc5)c4)ncnc3cn2)o1.Cl,97,46,6
CC(C)(C)c1ccc(CN2CCC(NC(=O)c3ccc(-c4ccccc4Cl)s3)CC2)cc1.O=C(O)C(F)(F)F,84,29,36

SMILES,Inhibition (Plasmodium falciparum [1]) [%],Inhibition (Plasmodium falciparum [2]) [%],Inhibition (HepG2) [%]
O=C(NCc1ccccc1[S+]([O-])c1ccccc1CO)C(F)(F)F (stereo not drawn),98,2,50
CN(CCN1CCC(c2c[nH]c3ccccc23)CC1)C(=O)OCCCCCNC(=O)/C=C/c1ccc(Cl)c(Cl)c1,95,44,39
Cc1ncsc1CCN1C(=O)CC2(C1=O)C(=O)N(Cc1ccccc1)c1ccc(Cl)cc12 (stereo not drawn),86,46,0
Cn1nccc1C(=O)NCCNCc1ccc(-c2ccc(-c3nc4cc(C(F)(F)F)ccc4[nH]3)cc2)cc1.O=C(O)C(F)(F)F,100,99,35
COc1ccc2nccc([C@@H](O)CN3CCC(NCc4nc5cc(F)c(F)cc5[nH]4)CC3)c2c1.O=C(O)C(=O)O,96,36,12
O=C(Nc1ccc(OC2CCN(Cc3ccc(F)cc3)C2)c(Cl)c1)c1ccsc1.O=C(O)C(F)(F)F (stereo not drawn),98,95,26
CC(=O)c1cccc2c(NC(=O)Nc3ccc4nccc(N5CCN(C)CC5)c4c3)cccc12.Cl,99,94,13
COc1cc(Cc2c(C)nc3nc(N)nc(N)c3c2C)c(Br)c(OC)c1OC.Cl,93,0,44
CN1CCCC1CCNc1ncc2c(-c3ccc(NC(=O)Nc4cc(C(F)(F)F)ccc4F)cc3)nn(C)c2n1.O=C(O)C(F)(F)F (stereo not drawn),96,72,74
OC1=C2C(=Nc3ccccc3SC2c2cccs2)c2ccccc21 (stereo not drawn),96,93,8
N=C1NC(=N)N(OCCCCCCON2C(=N)NC(=N)NC2C=Cc2ccccc2)C(C=Cc2ccccc2)N1 (stereo not drawn),97,94,17
O=C(NCC1Cc2cc(Oc3ccccc3)ccc2O1)c1ccc([N+](=O)[O-])o1 (stereo not drawn),88,81,83
Cl.Clc1ccc(OCCC2CCN(CCCCCCCN3CCC(CCOc4ccc(Cl)c(Cl)c4)CC3)CC2)cc1Cl,99,82,100
CN1CCN(CCNc2c3ccccc3nc3ccc4ccccc4c23)CC1.Cl,99,99,22
O=C(O)C(F)(F)F.O=[N+]([O-])c1cccc(CNCC2CCN(Cc3ccc(-c4ccccc4)cc3)CC2)c1,100,91,28
Br.COc1ccc(OCCCON2C(=N)N=C(N)NC2(C)C)cc1,97,94,55
CCOC(=O)C1=C(C)NC(Cn2ccnc2)=C(C(=O)OCC)C1c1ccc(C(C)(C)C)cc1.Cl (stereo not drawn),100,33,8
O=C(Nc1ccc(Cl)cc1)OCCn1nnnc1C(c1ccc(Cl)cc1)N1CCOCC1 (stereo not drawn),90,79,1
Cc1cc(N[C@@H](Cc2ccccc2)C(=O)NCc2cccc(F)c2)nc(NCCc2cccnc2)n1.O=C(O)C(F)(F)F,92,40,18
CCN(CC)c1nc(-c2ccccc2)cc(-c2ccccc2)c1C#N,100,66,0
